Results published in PubChem BioAssay (NCATS).
Inconclusive results are not listed. A call without a number means that no potency is given here. Values without a mark were called inactive. Calls of active or inactive are those of the source. The call rests on the fitted dose curve; in most records, active means well fitted cell-killing curve with a large enough effect; inconclusive means small, poorly fitted or top-dose-only effect, or effect the other way; inactive means flat fitted curve, though single readings scatter.

Tested on: CAOV3
Assay: Primary qHTS to identify gynecologic anti-cancer compounds using libraries of approved drugs and bioactive compounds (AID 1345084); further: nearly all actives have a fitted effect of over 55% in size
Conditions: Gynecologic cancer cell panel viability, ATPlite luminescence, 48 h; series mostly up to 57.5 µM
Method in brief: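 Five-concentration response, 48 h; readout is ATP-driven luciferase luminescence.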
Potency means the concentration at half of the fitted maximal effect.

SMILES	activity change, negative = cytotoxicity	Potency
CC(=O)O[C@H]1CC(C)(C)CC2[C@]13CO[C@@]21CCC2[C@@]4(C)CC[C@H](O[C@@H]5OC[C@H](O[C@@H]6O[C@H](CO)[C@@H](O)[C@H](O)[C@H]6O[C@@H]6OC[C@@H](O)[C@H](O)[C@H]6O)[C@H](O)[C@H]5O[C@@H]5O[C@H](CO)[C@@H](O)[C@H](O)[C@H]5O)[C@@](C)(CO)C4CC[C@@]2(C)[C@]1(C)C[C@H]3O (some centres undefined)	-0.697% [at 11.6 µM]	–
N#Cc1ccc(COc2ccc(-c3cccc4nc(NC(=O)C5CC5)nn34)cc2)cn1	–	22.4 µM (active)
C=C1C(=O)O[C@@H]2[C@H]3C(C)=CC(=O)C3=C(C)[C@@H](OC(=O)/C(C)=C\C)[C@H](O)[C@@H]12	–	inactive
CN(C)CCN(Cc1ccc(-c2ccc(CNCCc3ccccc3)cc2)cc1)C(=O)CCC1CCCC1	–	5.62 µM (active)
Oc1cccc(-c2c3nc(c(-c4cccc(O)c4)c4ccc([nH]4)c(-c4cccc(O)c4)c4nc(c(-c5cccc(O)c5)c5ccc2[nH]5)CC4)C=C3)c1	–	inactive
CCOC(=O)c1csc(Nc2ccc(Cl)cc2)n1	–	inactive
FC(F)(F)c1ccccc1-c1cc(C(F)(F)F)c2nc(C3=NOC4(CCCCC4)C3)[nH]c2c1	–	inactive
CCn1c(=O)c(-c2ccc(-c3cncs3)cc2Cl)cc2cnc(Nc3ccc(N4CCN(C)CC4)cc3)nc21	–	inactive
CC(CCC1(O)OC2CC3C4CC=C5CC(O[C@@H]6O[C@H](CO)[C@@H](O[C@@H]7O[C@@H](C)[C@H](O)[C@@H](O)[C@H]7O)[C@H](O)[C@H]6O[C@@H]6O[C@@H](C)[C@H](O)[C@@H](O)[C@H]6O)CCC5(C)C4CCC3(C)C2C1C)CO[C@@H]1O[C@H](CO)[C@@H](O)[C@H](O)[C@H]1O (some centres undefined)	-11% [at 11.6 µM]	–
